Pf growth 48h = Primary qHTS for delayed death inhibitors of the malarial parasite plastid, 48 hour incubation; P. falciparum luciferase growth in erythrocytes, 48 h; Potency, µM (doses to about 28.7 µM), inactives show top-dose activity change, negative = inhibition, actives largely listed as inhibitors; 310,000 tested, 5.9% active; AID 504832, 2011; further: potency means the concentration at half of the fitted maximal effect; on the % scale 0 is the no-effect control and ±100 the full control effect
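Luciferase-expressing parasites in RBCs, 2% Hct / 0.1% parasitemia final; RPMI 1640 + 0.5% Albumax; 37 C, 5% CO2, one generation; luminescence read-out, lower signal = inhibition.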
HCMV inh = qHTS Assay for inhibitors of the human cytomegalovirus (HCMV); HFF cells, HCMV-luciferase reporter, 72 h; stronger effect = lower value; activity change, negative = inhibition, % at 57.5 µM; 410,000 tested, 4.5% active; in the data active means activity change below about -60%; inconclusive means no clear call, values can overlap the other calls; inactive means above about -39%; further: on the % scale 0 is the no-effect control and ±100 the full control effect
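Luciferase read-out from HCMV-luciferase-infected HFFs (MOI 1 PFU/cell) 72 h post infection at 37C; compounds added after 16 h cell attachment; activity normalized between buffer-only basal and Salinomycin (10uM) inhibitor controls.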
Pf growth 96h = Primary qHTS for delayed death inhibitors of the malarial parasite plastid, 96 hour incubation; P. falciparum luciferase reporter growth, 96 h; Potency, µM (top dose mostly 28.7 µM), for inactives: at the top dose activity change, negative = inhibition, most hits filed as inhibitors; 320,000 tested, 6.9% active; AID 504834, 2011; further: potency means the concentration at half of the fitted maximal effect; on the % scale 0 is the no-effect control and ±100 the full control effect
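Delayed-death screen, second-generation endpoint: infected erythrocytes, 2% hematocrit, 0.05% parasitemia final; 96 hours at 37 C, 5% CO2; luciferase detection reagent; luminescence decrease equals reduced growth.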
CHX counter = Cycloheximide Counterscreen for Small Molecule Inhibitors of Shiga Toxin. cell reporter, cycloheximide protein synthesis inhibition counterscreen. max response, %. 300,000 tested, 12% active. AID 2314, 2010; in the data active means max response mostly above about 13%, no sharp cut-off; inactive means mostly below about 14%; further: read at 38.3 µM for the half of the compounds with a filed dose; 0% is about no effect
Shiga inhibitor = A qHTS for Small Molecule Inhibitors of Shiga Toxin | 290,000 tested, 9.2% active | Vero cells, Shiga toxin protein synthesis inhibition reporter | inhibition, % at 38.7 µM; in the data active means inhibition mostly above about 28%, no sharp cut-off; inactive means mostly below about 43%; further: 0% is about no effect
The depositor's hits bear a star; i = inactive; ? = inconclusive; · = no result shown; [ ] = remark or other dose. Hits are enriched below; roughly 20% of the tested compounds scored in any of these assays. Unless noted, the call rests on the fitted dose curve; in most records, active means well fitted inhibition curve with a large enough effect; inconclusive means small, poorly fitted or top-dose-only effect, or another doubt; inactive means no such curve, though single readings can be large or run the other way.

SMILES	Pf growth 48h	HCMV inh	Pf growth 96h	CHX counter	Shiga inhibitor
Cc1c(C(=O)NCCN(C)C)n(C)c(=O)c2ccccc12	·	38.8	·	·	·
CSc1ncccc1C(=O)Nc1nc(C(C)(C)C)cs1	7.8%	15.2	10.1%	21.2*	17.7*
CC12CCC3C(CCC4(O)CC(O)CCC34C=O)C1(O)CCC2C1=CC(=O)OC1 (configuration not stated)	·	-100.2*	·	·	·
Nc1ccc(Sc2ccc([N+](=O)[O-])cc2)cc1	-12.7%	?	11.7µM*	-0.7	48.8
COc1ccccc1C1CC(c2ccccc2)=NN1S(=O)(=O)c1ccccc1 (configuration not stated)	?	-36.7	?	12.6	19.0
CC(C)c1cc(C(=O)NNC(=S)NC2CCCCC2)cs1	120.5%	-2.0	101.5%	31.6*	51.0*
O=C(Nc1ccc(Br)cc1)C(c1ccccc1)c1ccccc1	-12.7%	-2.7	10.4%	1.5	-17.9
Cc1c(C(=O)NC2=NCCS2)oc2ccccc12	164.0%	141.8	16.3%	32.6*	55.5*
O=C(NC(c1ccccc1)C(Cl)Cl)c1ccccc1 (configuration not stated)	-27.2%	-12.1	2.62µM*	-1.3	2.9
CCOC(=O)CNC(=O)Nc1cc(C(C)(C)C)nn1-c1ccccc1	3.5%	-26.4	32.4%	37.3*	-4.2
O=C(c1ccc2ccccc2c1)N1CCCCC1	5.9%	4.7	24.9%	-3.6	-7.1
c1ccc(-n2nnnc2CN2CCOCC2)cc1	-0.2%	-68.0*	459.2%	7.1	6.8
Cc1ccc(C(=O)COC(=O)COc2ccc(C)c(C)c2)cc1	0.1%	-30.7	-19.7%	-0.9	12.6
COc1cc(/C=C(\C#N)C(=O)Nc2cccc(C(=O)O)c2)ccc1OCc1ccc(Cl)cc1	23.9%	38.3	68.7%	52.4*	107.2*
O=C(CN1CCOCC1)N/N=C/c1cccc2ccccc12	18.9%	31.0	12.9%	-2.9	-5.6
CCOC(=O)c1[nH]c2cc(OC)c(OC)cc2c1NC(=O)CN1CCN(c2ccc(OC)cc2)C(C)C1 (configuration not stated)	9.28µM*	·	·	17.1	28.9
CCOC(=O)C1CCC(CN(Cc2ccccc2C)S(=O)(=O)c2ccc([N+](=O)[O-])cc2)CC1 (configuration not stated)	?	36.2	?	-5.5	-10.0
COc1cc2c(cc1NC(=O)c1ccc(C(C)(C)C)cc1)CCCC2	?	-90.3*	?	21.2	21.7
Brc1cc2c(cc1C1OCCCO1)OCO2	·	15.4	·	·	·
COc1cccc(/C=N/c2nc3ccccc3n2C)c1O	59.9%	21.7	17.5%	19.8*	33.3
Cc1cc(C)n2ncc(/C(N)=N/OC(=O)Nc3ccccc3)c2n1	9.7%	8.0	?	9.6*	16.1
COc1ccc(N2CCN(C(=O)CSc3ncccc3-c3nc4ccccc4[nH]3)CC2)cc1	-17.0%	?	?	21.0*	24.0
CCCNC(=O)C1CN(C(=O)c2nn(Cc3ccccc3)c(=O)c3ccccc23)c2ccccc2O1 (configuration not stated)	10.4µM*	-24.7	11.7µM*	·	·
COc1ccc(N2C(N)=NC(N)=NC23CCCC3)cc1	0.928µM*	-39.0	102.0%	-2.6	-14.2
COc1ccc(OC)c(-c2cc(C(=O)NCc3ccco3)no2)c1	53.5%	97.3	-25.3%	8.3	31.7
SMILES	Pf growth 48h	HCMV inh	Pf growth 96h	CHX counter	Shiga inhibitor
CCN(CC)c1ccc(N=C2C(=O)Nc3ccccc32)cc1	3.29µM*	-96.1*	?	11.8	25.4
COc1ccc(C(O)P(=O)(OCC(C)C)OCC(C)C)c(OC)c1 (configuration not stated)	-7.2%	-37.4	-17.2%	0.7	10.7
COc1ccc(C(=O)Nc2scc(-c3ccc(Cl)cc3Cl)c2C(N)=O)cc1	30.7%	-10.0	29.0%	43.7*	153.4*
O=C(CSc1nc2ccccc2[nH]1)NCc1ccccc1	28.4%	70.5	?	36.1*	67.7*
Cc1cccc(OCC(=O)Nc2c(C)ccc3nsnc23)c1C	·	-20.5	·	·	·
Cc1ccc(COc2ccc(/C=N/NC(=O)c3ccc(CN4CCOCC4)cc3)cc2)cc1	0.9%	37.7	?	10.4	1.4
CC1(C)CC(=O)c2sc(NC(=O)c3cccs3)nc2C1	21.5%	53.7	-18.5%	15.7*	19.2
Cc1ccc(-n2c(/C=C/c3ccc(Br)s3)nc3ccccc3c2=O)cc1C	·	-64.8*	·	·	·
CCOC(=O)C1=C(COC(=O)/C=C/c2ccc([N+](=O)[O-])cc2)NC(=O)NC1C (configuration not stated)	-27.5%	-4.1	-21.2%	·	·
CCN1CCN(c2nc3c(C)cccn3c(=O)c2/C=C(\C#N)S(=O)(=O)c2ccc(C)cc2)CC1	13.0%	60.1	4.15µM*	-3.8	16.5
O=C(Nc1ccc2c(c1)CCCN2C(=O)c1cccs1)c1c(F)cccc1F	0.0%	-74.6*	4.8%	18.3	-7.9
CCOC(=O)c1csc(-c2ccc([N+](=O)[O-])cc2)n1	60.5%	0.6	28.4%	40.3*	89.6*
CNC(=O)Oc1ccc(-c2cn3cc(Cl)ccc3n2)cc1	23.9%	?	3.9%	20.8*	55.3
CC12CCC(c3nnc(SCc4ccc(Cl)cc4)nc31)C2(C)C (configuration not stated)	-12.3%	6.2	4.15µM*	-1.1	13.5
CN1C(=O)CC(C(=O)Nc2ccc(F)cc2)SC1=Nc1ccc2c(c1)OCO2 (configuration not stated)	?	·	19.1%	-2.5	-4.4
O=c1c(Cl)c(N2CCN(c3ccc(F)cc3)CC2)cnn1C12CC3CC(CC(C3)C1)C2	4.65µM*	-62.6*	4.15µM*	-0.2	-5.6
CCSc1cnc(-c2ccccc2)n1CC	30.9%	-37.0	1.5%	14.3	-5.4
COc1cccc(-c2cnc(C(O)c3c(C)cccc3C)[nH]2)c1 (configuration not stated)	·	-14.1	·	·	·
Cc1ccc(S(=O)(=O)c2c(C)cc(-c3ccccc3)[nH]c2=O)cc1	13.2%	-10.8	48.9%	-2.8	19.3
CC(C)(C)OC(=O)NCCCCCNC(=O)c1nc[nH]c1C(=O)N1CCN(c2ccccc2)CC1	·	-28.9	·	·	·
CCNC(=S)NCCN1CCCCC1	·	-14.6	11.7µM*	-1.6	-12.9
COc1ccc(/C=C/C(=O)c2ccc3c(c2)OCO3)cc1OC	16.5%	?	-1.9%	·	·
COc1ccc(C(=O)Nc2ccc(Cn3ccnc3)cc2)cc1OC	34.3%	146.8	10.4µM*	13.0*	21.3*
CCOc1ccc(C2=Nn3c(CC)nnc3SC2)cc1	?	15.9	?	·	·
CN1C(=O)N(c2nnc(C(C)(C)C)s2)C(=O)C1c1ccccc1 (configuration not stated)	30.2%	33.4	30.2%	3.6	6.4

Screening data: PubChem, National Center for Advancing Translational Sciences (NCATS)
